Screening data deposited in PubChem BioAssay by Broad Institute.
miR-122 inh: activators of miR-122 sensor in Huh7 cells; Huh7 psiCHECK-miR122 Renilla luciferase sensor, 48 h; activation, % at 12.5 µM; actives 0.14% (n = 340,000); AID 623901;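 active = mean activation of 30% or more, with every replicate also reaching 30%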;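 note: higher luciferase signal means stronger suppression of miR-122 activity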
Large screens that a line does not name were inactive. The entries come from a sample that favours hits as a whole.

C/C=C/c1ccc2c(c1)O[C@@H](CN(C)C(=O)Nc1ccc(OC)cc1)[C@@H](C)CN([C@H](C)CO)S2(=O)=O	none
C[C@H](CO)N1C[C@H](C)[C@@H](CN(C)Cc2ccc(-c3ccccc3)cc2)Oc2ccc(NC(=O)Cc3ccccc3)cc2CC1=O	miR-122 inh 35
CN(C[C@H]1N[C@@H](CO)[C@H]1c1ccc(-c2ccccc2)cc1)C(=O)C1CCC1	miR-122 inh 42
COc1cccc(S(=O)(=O)N(C)C[C@H]2Oc3ncc(C#CCC(C)C)cc3C(=O)N([C@@H](C)CO)C[C@@H]2C)c1	none
Cc1noc(C)c1NC(=O)N(C)C[C@@H]1Oc2cc(C#CCC(C)C)ccc2S(=O)(=O)N([C@@H](C)CO)C[C@@H]1C	none
CCCNC(=O)C[C@H]1CC[C@H]2[C@@H](COc3ccc(NC(=O)c4cc(F)cc(F)c4)cc3C(=O)N2C)O1	miR-122 inh 53.3
C/C=C/c1cnc2c(c1)C(=O)N([C@H](C)CO)C[C@@H](C)[C@H](CN(C)C(=O)Cc1cccnc1)O2	none
CNC[C@@H]1Oc2cc(-c3cccc(F)c3)ccc2S(=O)(=O)N([C@@H](C)CO)C[C@H]1C	none
CCC(=O)N(C)C[C@@H]1Oc2cc(C#C[C@@H](C)O)ccc2S(=O)(=O)N([C@@H](C)CO)C[C@H]1C	none
C[C@H](CO)N1C[C@H](C)[C@H](CN(C)Cc2ccc(C(=O)Nc3ccccc3N)cc2)Oc2ccc(NS(=O)(=O)c3cccs3)cc2CC1=O	none
Cc1ccc(-c2cnc3c(c2)C(=O)N([C@H](C)CO)C[C@@H](C)[C@H](CN(C)C(=O)Cc2cccnc2)O3)cc1	none
COc1cc(Cl)cc(/C=N\NC(=O)c2ccc3c(c2)OCO3)c1O	miR-122 inh 41
CC(=O)N(C)C[C@@H]1Oc2cc(/C=C/c3ccccc3)ccc2S(=O)(=O)N([C@H](C)CO)C[C@H]1C	none
COc1cccc(C#Cc2ccc3c(c2)O[C@H](CN(C)S(=O)(=O)c2ccccc2F)[C@@H](C)CN([C@H](C)CO)S3(=O)=O)c1	none
C[C@H]1CN([C@@H](C)CO)S(=O)(=O)c2ccc(C#Cc3ccccc3)cc2O[C@H]1CN(C)C(=O)Nc1ccc2c(c1)OCO2	none
COc1ccccc1S(=O)(=O)N(C)C[C@H]1Oc2cc(/C=C/c3ccccc3)ccc2S(=O)(=O)N([C@H](C)CO)C[C@@H]1C	none
COc1ccccc1C#Cc1ccc2c(c1)O[C@H](CN(C)Cc1cncnc1)[C@H](C)CN([C@@H](C)CO)S2(=O)=O	none
CCC(=O)N(C)C[C@@H]1Oc2ncc(C#Cc3cccnc3)cc2C(=O)N([C@H](C)CO)C[C@@H]1C	none
C[C@@H]1CN([C@@H](C)CO)C(=O)c2cc(-c3cccnc3)cnc2O[C@@H]1CN(C)Cc1ccc(Oc2ccccc2)cc1	none
CCCC#Cc1cnc2c(c1)C(=O)N([C@@H](C)CO)C[C@H](C)[C@H](CN(C)Cc1cccnc1)O2	none
CCCN1C[C@@H](C)[C@H](OC)CN(C)C(=O)c2ccc(NS(C)(=O)=O)cc2OC[C@@H]1C	none
C/C=C/c1cnc2c(c1)C(=O)N([C@H](C)CO)C[C@@H](C)[C@H](CN(C)S(=O)(=O)c1ccc(C)cc1)O2	none
CCCC(=O)Nc1ccc2c(c1)OC[C@H](C)N(C)C[C@H](C)[C@H](OC)CN(C)C2=O	none
C[C@H]1CN([C@@H](C)CO)S(=O)(=O)c2ccc(C#Cc3cccnc3)cc2O[C@@H]1CN(C)CC1CCOCC1	none
C[C@H]1CN([C@@H](C)CO)S(=O)(=O)c2ccc(-c3ccccc3)cc2O[C@H]1CN(C)Cc1cncnc1	none
O=C(Cn1c(=O)c2ccccc2n(CC(=O)N2CCCCC2)c1=O)N1CCCCC1	miR-122 inh 60
COc1cccc(C#Cc2ccc3c(c2)O[C@@H](CN(C)S(=O)(=O)c2ccccc2F)[C@H](C)CN([C@@H](C)CO)S3(=O)=O)c1	none
C[C@H](CO)N1C[C@H](C)[C@H](CN(C)C(=O)c2cccnc2)Oc2ncc(-c3ccccc3)cc2C1=O	none
C[C@H](O)C#Cc1ccc2c(c1)O[C@H](CN(C)C(=O)c1ccncc1)[C@H](C)CN([C@@H](C)CO)S2(=O)=O	none
C[C@@H]1CN([C@H](C)CO)S(=O)(=O)c2ccc(-c3ccncc3)cc2O[C@H]1CN(C)C(=O)C1CC1	none
C[C@H](CO)N1C[C@H](C)[C@@H](CN(C)C(=O)c2ccccc2)Oc2cc(/C=C/c3ccccc3)ccc2S1(=O)=O	none
C[C@@H]1CN([C@H](C)CO)S(=O)(=O)c2ccc(C3=CCCCC3)cc2O[C@H]1CN(C)S(C)(=O)=O	none
C[C@H](CO)N1C[C@H](C)[C@@H](CN(C)Cc2cncnc2)Oc2ncc(C#CC3(O)CCCC3)cc2C1=O	none
C/C=C/c1cnc2c(c1)C(=O)N([C@@H](C)CO)C[C@H](C)[C@@H](CN(C)CC1CCOCC1)O2	none
CCCN(C)C[C@H]1Oc2ncc(C#CC3CCCCC3)cc2C(=O)N([C@H](C)CO)C[C@H]1C	none
COc1ccccc1-c1cnc2c(c1)C(=O)N([C@@H](C)CO)C[C@@H](C)[C@H](CN(C)Cc1ccccc1)O2	none
CC(=O)N(C)C[C@H]1Oc2cc(C#Cc3ccc(F)cc3)ccc2S(=O)(=O)N([C@H](C)CO)C[C@H]1C	miR-122 inh 37
C/C=C/c1ccc2c(c1)O[C@@H](CN(C)S(=O)(=O)c1ccccc1OC)[C@H](C)CN([C@@H](C)CO)S2(=O)=O	none
C[C@@H]1CN([C@H](C)CO)C(=O)c2cccc(NC(=O)c3ccc(-c4nccs4)cc3)c2O[C@@H]1CN(C)Cc1ccc(C(=O)Nc2ccccc2N)cc1	none
COCC(=O)Nc1ccc2c(c1)OC[C@@H](C)N(C(C)=O)C[C@@H](C)[C@H](OC)CN(C)C2=O	none
COCC#Cc1cnc2c(c1)C(=O)N([C@@H](C)CO)C[C@@H](C)[C@H](CN(C)C(=O)Nc1ccc(OC)cc1)O2	none
CC(C)CC#Cc1cnc2c(c1)C(=O)N([C@H](C)CO)C[C@H](C)[C@H](CN(C)S(=O)(=O)c1ccccc1)O2	none
CCCN(C)C[C@@H]1Oc2ncc(-c3ccccc3OC)cc2C(=O)N([C@H](C)CO)C[C@H]1C	none
C[C@@H]1CN([C@H](C)CO)C(=O)c2cc(C#CC3(O)CCCC3)cnc2O[C@@H]1CN(C)Cc1ccncc1	none
C[C@@H]1CN([C@H](C)CO)C(=O)c2cc(-c3ccc(F)cc3)cnc2O[C@H]1CN(C)C(=O)c1ccccn1	none
C[C@@H]1CN([C@@H](C)CO)S(=O)(=O)c2ccc(-c3cccnc3)cc2O[C@@H]1CN(C)Cc1ccccn1	none
CCCC#Cc1cnc2c(c1)C(=O)N([C@H](C)CO)C[C@H](C)[C@@H](CN(C)C(=O)C1CC1)O2	none
C[C@H](O)C#Cc1ccc2c(c1)O[C@H](CN(C)Cc1ccc(-c3ccccc3)cc1)[C@@H](C)CN([C@H](C)CO)S2(=O)=O	miR-122 inh 48.6
CC(C)CC#Cc1cnc2c(c1)C(=O)N([C@H](C)CO)C[C@H](C)[C@@H](CN(C)C(=O)Nc1ccccc1F)O2	none
C[C@@H]1CN([C@@H](C)CO)S(=O)(=O)c2ccc(C#C[C@@H](C)O)cc2O[C@@H]1CN(C)Cc1cncnc1	none
CCCN(C)C[C@H]1Oc2cc(C#CCN(C)C)ccc2S(=O)(=O)N([C@@H](C)CO)C[C@H]1C	none
COc1cccc(-c2cnc3c(c2)C(=O)N([C@H](C)CO)C[C@H](C)[C@H](CN(C)S(=O)(=O)c2ccc(C)cc2)O3)c1	none
COc1ccc(-c2cnc3c(c2)C(=O)N([C@@H](C)CO)C[C@@H](C)[C@H](CN(C)C(=O)C2CCOCC2)O3)cc1	none
CCC(=O)N(C)C[C@@H]1Oc2cc(C#C[C@H](C)O)ccc2S(=O)(=O)N([C@H](C)CO)C[C@H]1C	none
COCC#Cc1ccc2c(c1)O[C@H](CN(C)C(C)=O)[C@H](C)CN([C@H](C)CO)S2(=O)=O	none
C[C@@H]1CN([C@@H](C)CO)S(=O)(=O)c2ccc(C3=CCCC3)cc2O[C@@H]1CN(C)C(=O)c1ccc(F)cc1	miR-122 inh 36.5
